aSyn UTR inh = MLPCN primary screen, SNCA 5' untranslated region; hit rate 0.82% among 300,000; alpha-synuclein 5'UTR reporter, inhibitor activity; inhibition, % (tested at 7.5 µM); AID 1813, 2009; in the data active means inhibition above about 60%;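 further: H4 neuroglioblastoma cells stably carrying SNCA 5'UTR luciferase fusion; 0% = DMSO wells and 100% = positive control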
BaF3 tox = parental Ba/F3 cell viability inhibition, counter-screen for JAK2V617F inhibitor project, murine pro-B, CellTiter-Glo luminescence; CellTiter-Glo ATP luminescence; inhibition, % at 5.6 µM; hit rate 1.1% among 220,000;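 active means inhibition above a per-campaign cutoff, the mean inhibition of all tested compounds plus 3 SD, cut at about 27% in these data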;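 further: 0% = DMSO wells and 100% = JAK Inhibitor I control wells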
Ba/F3 V617F tox = reduced viability of JAK2V617F-dependent Ba/F3 cells, primary screen, JAK2V617F inhibitor project, cell-based, Ba/F3 EpoR-JAK2V617F, luminescence. ATP luminescence. inhibition, % at 5.6 µM. hit rate 1.1% among 220,000;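 active means inhibition above the campaign mean plus 3 SD over all tested compounds, cut at about 24% in these data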;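 further: cytokine-independent growth of Ba/F3 cells driven by EpoR plus mutant JAK2; 0% = DMSO-treated cells and 100% = JAK inhibitor I control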
IEC-6 tox = cytotoxicity in IEC-6 intestinal epithelial cells, primary screen, cytotoxicity control for KLF5 inhibitor project, cell-based, luminescence | inhibition, % at 5 µM | IEC-6 cytotoxicity, luminescence viability | AID 1825, 2009 | hit rate 0.78% among 290,000;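 further: 0% = plate median of test compound wells and 100% = cytotoxic reference compound wells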
KLF5 inh = KLF5 expression inhibitors, primary screen, DLD-1 cells, luminescence | DLD-1 KLF5 promoter-luciferase reporter | inhibition, % at 5 µM | hit rate 0.23% among 290,000 | AID 1700, 2009;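 active means inhibition above a per-plate limit of that plate's mean compound inhibition plus 3 SD, cut at about 60% in these data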;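 further: 0% = DMSO wells and 100% = LY294002 at 200 µM; higher means less KLF5 promoter-driven luciferase light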
APP transl inh = inhibitors of APP translation via 5'UTR reporter, primary screen, APP 5'UTR luciferase, SH-SY5Y cells; SH-SY5Y APP 5'UTR-luciferase reporter, luminescence; inhibition, % at 2 µM; hit rate 0.82% among 190,000;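 active means inhibition above a set limit, derived from the sample mean plus 3 SD, cut at about 45% in these data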
IEC-6 tox confirm = cytotoxic compounds in IEC-6 epithelial cells, confirmation, cytotoxicity control, cell-based, luminescence | shares compounds with IEC-6 tox | IEC-6 rat intestinal epithelial viability | inhibition, % at 5 µM | hit rate 63% among 1,900 | AID 1907, 2009;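 further: 0% = vehicle and 100% = reference cytotoxic drug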
The depositor's hits bear a star; ? = inconclusive; · = not tested or not shown. Hits are enriched below; roughly 2.1% of the tested compounds scored in any of these assays. Unless noted, no stated cut-off is given here; in the data, active means inhibition above about 22%; inactive means the rest.

SMILES	aSyn UTR inh	BaF3 tox	Ba/F3 V617F tox	IEC-6 tox	KLF5 inh	APP transl inh	IEC-6 tox confirm
COc1cc(OC)cc(C(=O)NCC(=O)OCC(=O)/C=C2/N(C)c3ccccc3C2(C)C)c1	11	4	-1	-2	-10	12	·
O=C(/C=C/c1ccco1)NCc1ccc(F)cc1	3	6	2	-5	-43	-7	·
Brc1ccccc1C1=Nn2c(nnc2-c2ccccc2)SC1	?	32*	37*	27*	-5	2	22
Cc1cccc2cc(/C=N/Nc3ccc(C(=O)O)cc3)c(Cl)nc12	-197	9	11	27*	-128	·	48*
Brc1ccc2ncnc(Nc3cccc4ccccc34)c2c1	-22	8	0	28*	15	-14	41*
CCOc1ccc(-c2c[n+]3c(n2-c2ccccc2)CCCCC3)cc1	19	70*	89*	25*	-45	-22	19
CCN(CC)S(=O)(=O)c1ccc(C)c(C)c1	16	5	-2	-4	-12	11	·
COc1ccc(OCC(=O)Nc2ccccc2-c2ccccc2)cc1	21	7	4	28*	10	11	15
COc1ccc(/C=C2\Cc3ccccc3C2=O)cc1OC	-39	-3	2	7	-7	·	·
COc1cc2c(cc1OC)CN(C(=O)/C=C/c1ccc([N+](=O)[O-])cc1)CC2	4	·	·	-2	-17	·	·
O=S(=O)(Nc1ccc(F)cc1Cl)c1ccc(-c2cnc(C3CC3)o2)cc1	68*	·	·	82*	55	·	52*
COc1ccc(N2Cc3ccccc3C2=NC(=O)c2cncc(Br)c2)cc1	·	5	1	12	-36	-22	·
CC(C)OC(=O)c1cc2c(ccn2C)n1CC(=O)N1CCC(Cc2ccccc2)CC1	-5	8	5	40*	5	4	7
Cc1cccc(N2CCN(C(=O)c3c(-c4ccccc4)noc3C)CC2)c1C	65*	·	·	72*	61	·	45*
CCOc1ccc2c(c1)C(=O)C(=O)N2CC1COc2ccccc2O1 (stereo unspecified)	-11	·	·	72*	-6	·	14
Cc1n(CC(O)COCc2ccccc2)c2ccccc2[n+]1C (stereo unspecified)	11	13	16	6	2	3	·
O=C(Nc1ccc(Oc2ccc(NC(=O)Nc3ccccc3Cl)cc2)cc1)Nc1ccccc1Cl	-6	1	-2	15	1	·	-2
CC(C)(CO)CNC(=O)CCc1nnc(-c2ccc(-c3ccccc3)cc2)o1	38	·	·	-5	-21	·	·
Cc1cccc(N(C)S(=O)(=O)c2ccc(-c3cnc(C4CC4)o3)cc2)c1	97*	·	·	91*	56	·	65*
C=CCn1c(=O)c(C(=O)NCc2ccccc2Cl)c(O)c2ccccc21	-18	·	·	-7	-16	·	·
CCOC(=O)C1(Cc2ccccc2C(F)(F)F)CCN(CCCn2cccn2)CC1	6	3	0	4	-3	-11	·
O=[N+]([O-])c1ccc(/C=C/c2ccc3cccc(O)c3n2)cc1	-11	·	·	42*	-132	·	17
COc1ccc(OC)c(-c2csc(NC(=O)c3ccc(F)cc3)n2)c1	-202	·	·	34*	19	·	16
Nc1nc(Cl)nc(N(c2ccccc2)c2ccccc2)n1	2	3	1	8	0	-7	·
CC(=O)c1cccc(NC(=S)Nc2cccc3ccccc23)c1	-80	·	·	28*	-38	·	-1
SMILES	aSyn UTR inh	BaF3 tox	Ba/F3 V617F tox	IEC-6 tox	KLF5 inh	APP transl inh	IEC-6 tox confirm
CCOc1ccccc1NC(=O)c1cccc(NC(=O)c2ccco2)c1	-185	68*	82*	55*	45	91*	52*
Cc1ccc(S(=O)(=O)Nc2ccccc2-c2ccccc2)cc1	?	71*	69*	55*	54	90*	51*
CCOC(=O)N1CCN(C(=O)CSc2ccc3nnc(-c4ccccn4)n3n2)CC1	11	10	2	3	-4	-8	·
N#Cc1ccc(NC(=O)CN2C(=O)NC3(CCCC3)C2=O)cc1	10	·	·	6	-25	·	·
CCCCN(CCCNC(=O)CN1C(=O)COc2ccc(S(=O)(=O)N3CCC(C)CC3)cc21)Cc1ccccc1	17	·	·	-5	-31	·	·
O=C1OCCN1c1c(-c2ccccc2)c(-c2cccs2)nc2c(-c3ccccc3)cccc12	27	·	·	-6	-23	·	·
CCOC(=O)C1CCN(C(=O)c2cc(C(C)(C)C)nn2Cc2ccccc2)CC1	14	-3	-3	-1	-28	·	·
CCN1C(=O)CS/C1=N\S(=O)(=O)c1ccc(Cl)cc1	2	6	5	-5	-2	-34	·
CCCCNc1ncnc2c1cnn2-c1ccc(Cl)cc1	-137	9	4	19	-113	34	·
CC[n+]1c(/C=C/c2ccc(N(C)C)cc2)ccc2ccccc21	2	95*	101*	48*	26	-2	76*
COc1ccc(CCNC(=O)c2cc3c(=O)n4cccc(C)c4nc3n(Cc3ccco3)c2=N)cc1OC	2	·	·	36*	-3	·	1
CCOC(=O)Nc1cc(=O)c2ccccc2o1	-19	60*	69*	44*	35	-11	23*
CCN(Cc1ccccc1)c1ccc(/C=N/NC(=S)NC(C)C)cc1	24	6	0	-2	-6	8	·
O=C(Nc1cccc(C(=O)O)c1)/C(=C\c1ccccc1)NC(=O)c1cccc2ccccc12	-14	3	1	1	-9	-21	·
c1ccc(CN2CCN(c3nc(-c4ccccn4)nc4ccccc34)CC2)cc1	0	-1	-1	7	-24	-8	·
Cc1c(C(=O)C(=O)N2CCN(C)CC2)c2ccccc2n1C	3	0	1	0	-6	-1	·
CCN(CC(=O)Nc1ccc(C(=O)OC)cc1)C1CCCCC1	14	·	·	3	-5	·	·
CC(C)OC(=O)Nc1ccc2c(c1)N(C(=O)N1CCN(C)CC1)c1ccccc1CC2	-62	29*	25*	35*	-55	·	21
Cc1ccccc1OCCOC(=O)c1c(-c2ccccc2)noc1C	-16	·	·	54*	38	·	28*
COc1ccc(NC(=O)N2CCN(c3cccc(C(F)(F)F)c3)CC2)cc1	12	8	3	24*	-27	23	3
O=C(c1ccc(CS(=O)c2ccccc2Cl)o1)N1CCOCC1 (stereo unspecified)	13	·	·	-4	-3	·	·
O=C(Nc1cccc2ncccc12)c1ccc([N+](=O)[O-])o1	-169	·	·	98*	-2	·	24*
CCOc1cc(/C=C2\CN(C)C/C(=C\c3ccc(O)c(OCC)c3)C2=O)ccc1O	96*	·	·	88*	33	·	38*

Screening data deposited in PubChem BioAssay by several laboratories.
